Compound activity: PubChem BioAssay, several laboratories
FXN GAA850 act – FXN promoter activators, primary screen, cell-based, luciferase luminescence, HEK293 lucGAA850. HEK293 lucGAA850 FXN promoter luciferase reporter, 24 h; percent of 10 µM SAHA response. activation, % at 6 µM. 360,000 compounds, 0.56% hits. AID 540364, 2011;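 active = activation above the average of all compounds screened plus 3 SD, cutoff fixed separately per campaign, cut at about 7.5% in these data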
HSF-1 act – HSF-1 activators, primary screen, NIH3T3-HGL cells, MG132 stress, luminescence, single point; NIH3T3-HGL HSF-1 luciferase reporter, 8 h; 100% = twice DMSO control signal; activation, % at 9 µM; 300,000 compounds, 1.7% hits; AID 504408, 2011;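 active = mean replicate activation of at least 50% with a set share of replicates each reaching 50%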
HSF1 inh – HSF1 inhibitors in luciferase reporter cells, primary screen, cell-based, NIH3T3, luminescence | NIH3T3-HGL HSE-luciferase, MG132-induced, luminescence 8 h; hits give low values | activity change, negative = inhibition, % at 7.5 µM (by protocol) | 300,000 compounds, 0.77% hits | AID 2098, 2009;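 active = more than half of replicate wells show activity change below -50%, luminescence cut by over half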;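 also: luciferase reports HSF-1 transcriptional activity via heat shock element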
AHR activator – AHR activators, primary screen, cell-based, luminescence, luciferase reporter, human | Aryl hydrocarbon receptor (Homo sapiens), P35869 | 320,000 compounds, 2.5% hits | activation, % at 5 µM | AID 2796, 2010 | AHR-responsive luciferase reporter cells; in the data active = activation above about 47%
Target sequence (P35869 whole entry, looked up): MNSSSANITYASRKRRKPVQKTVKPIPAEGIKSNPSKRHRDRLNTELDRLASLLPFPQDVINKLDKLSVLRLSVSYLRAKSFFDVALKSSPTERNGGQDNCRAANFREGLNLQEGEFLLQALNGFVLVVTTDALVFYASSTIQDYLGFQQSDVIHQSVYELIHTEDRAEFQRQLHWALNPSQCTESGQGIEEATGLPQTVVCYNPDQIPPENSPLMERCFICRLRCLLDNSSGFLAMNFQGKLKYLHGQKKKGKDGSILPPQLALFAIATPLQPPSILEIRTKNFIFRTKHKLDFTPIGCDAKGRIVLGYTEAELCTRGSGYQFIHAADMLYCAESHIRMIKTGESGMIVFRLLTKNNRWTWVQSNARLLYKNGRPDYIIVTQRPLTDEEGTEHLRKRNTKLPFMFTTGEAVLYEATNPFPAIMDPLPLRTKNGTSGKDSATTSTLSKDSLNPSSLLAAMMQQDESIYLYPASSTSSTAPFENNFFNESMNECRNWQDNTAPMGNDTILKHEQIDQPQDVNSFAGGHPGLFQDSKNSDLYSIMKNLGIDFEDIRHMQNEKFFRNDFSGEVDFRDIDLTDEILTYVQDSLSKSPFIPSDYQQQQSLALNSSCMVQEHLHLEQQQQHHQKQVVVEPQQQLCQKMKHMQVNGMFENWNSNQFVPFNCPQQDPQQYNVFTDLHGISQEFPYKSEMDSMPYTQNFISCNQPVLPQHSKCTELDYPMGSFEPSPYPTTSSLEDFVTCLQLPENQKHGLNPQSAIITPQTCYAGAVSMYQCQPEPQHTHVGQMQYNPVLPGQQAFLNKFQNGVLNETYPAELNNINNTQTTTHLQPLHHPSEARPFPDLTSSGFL
Numbers stand for hits; i = inactive; nt = no result shown. An excerpt weighted towards active compounds, which were near 4.6% of everything screened.

SMILES	FXN GAA850 act	HSF-1 act	HSF1 inh	AHR activator
Cc1cc(C)nc(NS(=O)(=O)c2ccc(N3C(=O)c4ccccc4C3=O)cc2)n1	i	i	i	i
CC(O)(C#CCN1CCCCCC1)c1ccccc1 (centres undefined)	i	i	i	65.9
COc1ccc(S(=O)(=O)NCC2CCCN(C(=O)C3CCCC3)C2)cc1 (centres undefined)	i	i	-62	i
Nc1c(C(=O)OCC(=O)Nc2ccc(Cl)cc2[N+](=O)[O-])[nH]c(=O)[nH]c1=O	i	i	i	i
CCCNC(=O)c1ccc2c(=O)c(O)c(-c3cccc(Br)c3)[nH]c2c1	i	i	-52	i
CCOC(=O)/C(=N/O)C1=NC(C)(C)Cc2cc(C)c(C)cc21	i	i	i	i
CCN(C(=O)COC(=O)c1cc(=O)c2ccccc2o1)c1c(N)n(Cc2ccccc2)c(=O)[nH]c1=O	i	i	i	i
CNC(=S)N(C)/N=C1/C(=O)N(Cc2c(Cl)cccc2Cl)c2ccccc21	i	nt	nt	i
COc1cccc(/C=N/NC(N)=S)c1OCc1cccc(Cl)c1	i	i	i	60
CCCCNC(=S)N/N=C/c1cccc(OCC)c1O	i	81	i	i
COc1ccccc1-c1nc(C(N)=O)c2[nH]c(=O)n(-c3cccc(C)c3)c2n1	i	i	i	66
Cc1cc(C)n2ncc(C(=O)Nc3cccc(O)c3)c2n1	i	i	i	i
CC(C)c1ccc(-c2csc(NC(=O)c3cccs3)c2C(=O)O)cc1	i	i	i	i
COC(=O)C(C)Nc1cccc(Br)c1 (centres undefined)	i	i	i	i
COc1cc(NC(=O)c2ccc(Cl)cc2)c(Cl)cc1NC(=O)c1cccnc1	i	i	i	53
Cc1[nH]n(-c2cccc([N+](=O)[O-])c2)c(=O)c1-c1ccccc1	i	i	i	i
COc1ccc2c(c1)C1OCCC1C(c1ccco1)N2 (centres undefined)	i	56	i	i
N#CC1=C(N)SC(C(=O)c2ccccc2)C1c1cccs1 (centres undefined)	i	i	i	i
CC(C)c1nnc(NC(=O)c2nc(S(=O)(=O)Cc3ccc(F)cc3)ncc2Cl)s1	i	i	-84	i
CCOC(=O)C1CCN(C(=O)Cn2cc(C(=O)C3CC3)c3ccccc32)CC1	i	i	i	i
Cc1cccc(-n2cc(-c3ccc([N+](=O)[O-])cc3)[nH]c2=S)c1	i	71	i	i
O=C(CN1C(=O)C(=O)N(Cc2ccco2)C1=O)c1c[nH]c2ccccc12	i	i	i	i
COc1c(Cl)cc(Cl)cc1C(=O)Nc1ccc(C(=O)O)cc1	i	i	i	i
CCC1C(=O)n2nc(-c3ccccc3)cc2N=C1C (centres undefined)	i	i	i	51
CCC(C)c1ccccc1NC(=O)c1cc(C)no1 (centres undefined)	i	59.4	i	i
SMILES	FXN GAA850 act	HSF-1 act	HSF1 inh	AHR activator
COc1cccc(NC(=O)C(C)C)c1	i	i	i	i
COc1cccc(NC(=O)CCN2CCC(C(N)=O)CC2)c1	i	i	i	i
CN(C)c1ccc(C(CNS(=O)(=O)c2ccc(F)c(F)c2)c2c[nH]c3ccccc23)cc1 (centres undefined)	i	i	i	68
COc1cccc(OC)c1-c1nn2c(-c3cc(-c4ccccc4)n[nH]3)nnc2s1	i	i	i	94.0
Cc1ccc(OCC(=O)N/N=C\c2c(C)n(C)c3ccccc23)c([N+](=O)[O-])c1	i	i	i	60
NNC(=O)COc1ccc2oc3c(c2c1)CCCC3	i	i	i	68.5
Clc1ccc(-c2ccc(/C=N/Nc3cc(N4CCOCC4)nc(N4CCOCC4)n3)o2)cc1	i	i	i	i
CCOc1cc(/C=C2\CCCc3c2nc2ccccc2c3C(=O)O)ccc1OC	i	56	i	i
NC(=O)c1c(NC(=O)c2ccccc2C(=O)O)sc2c1CCCC2	i	i	i	i
CCCCC[C@H](O)/C=C/C1C(=O)C=C[C@H]1C/C=C\CCCC(=O)OC (some centres undefined)	8.2	nt	nt	nt
Fc1ccc(-[n+]2nc(Nc3ccccc3)sc2-c2c3ccccc3cc3ccccc23)cc1	i	i	i	i
O=C(c1nc2ccccn2c1CN1CCCC(O)C1)N1CCN(C2CCCCC2)CC1 (centres undefined)	i	i	i	i
CCNc1nc(N)nc(Oc2ccc(OCCOc3ccccc3)nn2)n1	i	i	i	i
Oc1ccc(Nc2nc3ccccc3nc2Nc2ccc(O)cc2)cc1	i	i	-86.2	i
Nc1[nH]n2c(=O)c3c(nc2c1N=Nc1ccc(Cl)cc1)CCCC3	i	i	i	57
